Test results: PubChem BioAssay (NCI)
The panel holds about 79,000 compounds, 15% with a hit somewhere; the sample as a whole holds those more often. Active and inactive are the calls of the source. Cut-off read from the data, not from the text of the source: active = growth inhibition above about 70%; inactive = the rest.

experiment: NCI Yeast Anticancer Drug Screen. Data for the cln2 rad14 strain (AID 165);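 note: 0% = growth equal to vehicle treated cultures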; settings: S. cerevisiae cln2 rad14 strain, stronger effect = higher value; at 50.0 µM unless noted
How it was run: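 Strain: cln2 rad14 yeast, altered in cell cycle control and DNA damage repair. Read-out: growth inhibition vs vehicle.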

| SMILES | growth inhibition |
| --- | --- |
| O=c1[nH]c(=O)n(C2CC(O)C(CO)O2)cc1OCCCc1ccccc1 (centres undefined) | 13.8% (inactive) |
| CC(=O)Nc1ccc(NC(=O)NCCCCCCNC(=O)Nc2ccc(NC(C)=O)cc2)cc1 | -20.6% (inactive) |
| Nc1nc2cc(F)ccc2o1 | -20.1% (inactive) |
| CCc1cccc(CC)c1NC(=O)OCCN(CC)CC | 16.8% (inactive) |
| O=c1oc2ccccc2cc1O | -28.9% (inactive) |
| Fc1ccc2c(c1)SC1Oc3ccccc3-c3c1c-2nn3-c1ccccc1 (centres undefined) | 8.8% (inactive) |
| CCN(CC)c1c(C)c(-c2ccccc2)n[n+]([O-])c1-c1ccccc1 | 1.85% (inactive) |
| Cc1ccc(N2CCC(O)C2)cc1 (centres undefined) | 4.95% (inactive) |
| CC1COC(C)(C)P(=O)(c2ccccc2)C1 (centres undefined) | 16.2% (inactive) |
| CCC(C(N)=O)c1ccccc1 (centres undefined) | -6.75% (inactive) |
| N#Cc1c(C(F)(F)F)cc(-c2cccs2)nc1SC(C(=O)Nc1cc(C(F)(F)F)cc(C(F)(F)F)c1)c1ccccc1 (centres undefined) | 17.3% (inactive) |
| CCCCCCC(=O)C/C(=N/NC(N)=S)C(=O)NC1C2CC3CC(C2)CC1C3 (centres undefined) | 29.4% (inactive) |
| Cc1ccc(S(=O)(=O)C2CC(=O)N(c3ccc(F)c(Cl)c3)C2=O)cc1 (centres undefined) | -19.2% (inactive) |
| N#CCCCCCOCCOCCOCCOCCOCCCCCC#N | 12.7% (inactive) |
| CC12C(=C(C#N)C(=N)N1c1ccc(Cl)c(Cl)c1)C=C(O)CC2SCCS(=O)(=O)O (centres undefined) | 27.4% (inactive) |
| FC(F)(F)c1cc(NC(=S)SCc2ccc3c(c2)OCO3)ccc1Cl | 38.5% (inactive) |
| O=c1nc2c(c(-c3ccc(F)cc3)[nH]1)COC/C2=C\c1ccc(F)cc1 | 21.1% (inactive) |
| Cc1ccccc1NC(=O)C(=O)CC(=O)c1sc(-n2nc(-c3ccccc3)cc2-c2ccccc2)nc1C | 16.4% (inactive) |
| CC(C)N(Cc1ccccc1)S(=O)(=O)c1n[nH]c(C(C)(C)C)n1 | -5.8% (inactive) |
| O=C(O)[C@H](Cc1ccccc1)N1C(=O)N[C@@H](Cc2ccccc2)C1=O | 2.35% (inactive) |

| SMILES | growth inhibition |
| --- | --- |
| N#Cc1c(-c2ccc(Cl)cc2)c(-c2ccc(Cl)cc2)nn(CCOC(=O)CCC(=O)OCCn2nc(-c3ccc(Cl)cc3)c(-c3ccc(Cl)cc3)c(C#N)c2=O)c1=O | -24.4% (inactive) |
| O=c1c2c3c(sc2nc2n1N=C(c1ccc(Cl)cc1)CS2)CCCC3 | 1.8% (inactive) |
| COc1nc(NC2OC(CO)C(O)C(O)C2O)c(I)c(=O)[nH]1 (centres undefined) | -6.25% (inactive) |
| N#C/C(=C1/c2cc([N+](=O)[O-])ccc2-c2c1cc([N+](=O)[O-])cc2[N+](=O)[O-])N1CCCCC1 | -17.8% (inactive) |
| CCOC(=O)C(=O)Nc1c(C)cccc1C(C)(C)C | 3.55% (inactive) |
| Cc1ccc(-c2nc3ccc(Cl)cc3[nH]2)cc1 | 17.1% (inactive) |
| COc1ccc(C(OC(=O)Oc2ccccc2)c2ccccc2)cc1 (centres undefined) | -20.1% (inactive) |
| OCC[P+](c1ccccc1)(c1ccccc1)c1ccccc1 | 16.4% (inactive) |
| CCCCCCCCCCCCCCCC[N+](C)(C)CC#N | 99% (active) |
| O=C(CSS(=O)(=O)O)Nc1ccccc1 | 14.6% (inactive) |
| COc1ccccc1CN1CCCN(Cc2ccccc2OC)C1c1ccc(N(C)C)cc1 | 22.8% (inactive) |
| O=c1oc(-c2ccc([N+](=O)[O-])cc2Cl)nc2ccccc12 | 2% (inactive) |
| COc1ccc(C(=[N+]=[N-])c2ccc(OC)cc2)cc1 | -48.2% (inactive) |
| O=C(CCl)Oc1ccc(C(=O)O)cc1 | -3.65% (inactive) |
| N/N=C1/CCN2CCCc3cccc1c32 | -27.4% (inactive) |
| Cc1cc(Cl)ccc1OCC(=O)NCCO | 10.4% (inactive) |
| CN(C)c1ccc(/C=C2\C(=O)/C(=C\c3ccc(N(C)C)cc3)c3ccccc32)cc1 | -12.5% (inactive) |
| COc1cccc(C(c2ccccc2)C(CC(=O)O)CC(=O)O)c1 (centres undefined) | 4% (inactive) |
| C=C(C)C(C(=O)OCC)C(=O)OCC | 10.5% (inactive) |
